Experimental data published in PubChem BioAssay (Tox21).
Unmarked numbers belong to inactive results. Results filed as inconclusive are left out. A call without a number means that no potency is given here. Active and inactive are the calls of the source. Unless noted, calls come from the whole dose curve; as a rule, active = well fitted curve in the direction sought with a large enough effect in the repeat runs; inconclusive = weak or mixed curves; inactive = no such curve, though single readings can be large; an effect the other way counts as inactive or inconclusive.

What was measured:
[1] = qHTS assay to identify small molecule antagonists of the estrogen receptor alpha (ER-alpha) signaling pathway using the BG1 cell line in the presence of 0.1 nM 17-beta-estradiol - cell viability counter screen (AID 1259241); note: nearly all actives have a fitted effect of over 40% in size
Method in brief: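 The cell line endogenously expresses full-length ER-alpha and carries four EREs driving luciferase. Cells are cultured 5 days hormone-free, treated 22 hr with compounds and 0.1 nM estradiol, then viability is read by fluorescence.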

[2] = qHTS assay to identify small molecule antagonists of the androgen receptor (AR) signaling pathway using the MDA cell line in the presence of 0.5 nM R1881 - cell viability counter screen (AID 1259242); note: nearly all actives have a fitted effect of over 45% in size
Method in brief: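 Fluorescence from CellTiter-Fluor, which reports protease activity of live cells, was read 30 min after reagent addition to MDA-kb2 cells that had been incubated 16 hr with compound and 0.5 nM R1881.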

[3] = target: Estrogen receptor (Homo sapiens) (UniProt P03372); assay: qHTS assay to identify small molecule antagonists of the estrogen receptor alpha (ER-alpha) signaling pathway using the BG1 cell line in the presence of 0.1 nM 17-beta-estradiol (AID 1259244); note: nearly all actives have a fitted effect of over 50% in size; note: potency is the fitted concentration of half-maximal effect
Method in brief: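 Quantitative high-throughput screen in VM7Luc4E2 cells: compound plus 0.1 nM E2 (final), 22 h, 37C, 5% CO2; ONE-Glo added, 30 min room temperature, luminescence measured.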

[4] = qHTS assay to identify small molecule HDAC inhibitors (AID 1259364); note: nearly all actives have a fitted effect of over 45% in size; note: potency is the fitted concentration of half-maximal effect
Method in brief: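 Endogenous HDAC class I/II activity was measured in wild-type HCT-116 cells by HDAC-Glo luminescence after 2 h compound treatment.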

[5] = qHTS assay to identify small molecule HDAC inhibitors - cell viability counter screen (AID 1259365); note: series mostly up to about 92 µM; nearly all actives have a fitted effect of over 50% in size
Method in brief: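 Viability readout: CellTiter-Glo luminescence. Wild-type HCT-116 cells, 2hr compound treatment following overnight attachment at 37 C.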

[6] = qHTS assay to identify small molecule agonists of the sonic hedgehog signaling (Shh) pathway - cell viability counter screen (AID 1259366); note: nearly all actives have a fitted effect of over 50% in size
Method in brief: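 Viability measured fluorometrically (CellTiter-Fluor, 1hr, 37C) in 3T3 Gli1-Luc reporter cells after 23hr compound exposure within a 24hr incubation at 37C/5% CO2.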

[7] = qHTS assay to identify small molecule antagonists of the sonic hedgehog signaling (Shh) pathway - cell viability counter screen (AID 1259367); note: nearly all actives have a fitted effect of over 55% in size
Method in brief: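 NIH/3T3-derived Gli1-Luc reporter cells (2,000 per well) rested 4 hr at 37 C, then received DMSO compounds plus conditioned medium. After 23 hr of treatment, CellTiter-Fluor was added for 1 hr at 37C and fluorescence read.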

[8] = qHTS assay to identify small molecule agonists of the sonic hedgehog signaling (Shh) pathway (AID 1259368; calls by dose curve;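 note: NIH/3T3-derived 3T3Gli1-Luc cells carrying a stable Gli1-driven firefly luciferase reporter; series mostly up to about 92 µM; nearly all actives have a fitted effect of over 15% in size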)
Method in brief: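 Luminescent signal was taken as a measure of Gli1-controlled luciferase expression in stably transfected NIH/3T3-derived cells that had been treated for 24 hr with compounds delivered in DMSO.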

[9] = qHTS assay to identify small molecule agonists of the androgen receptor (AR) signaling pathway in the presence of an antagonist - cell viability counter screen (AID 1259379);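 note: MDA-kb2 human breast cancer cells carrying an MMTV luciferase reporter; series mostly up to about 92 µM; nearly all actives have a fitted effect of over 25% in size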
Method in brief: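 In MDA-kb2 cells (human breast carcinoma, MMTV-luciferase), compounds at 15 concentrations plus 3.0uM nilutamide; 16 hr, 37C, 0% CO2; CellTiter-Fluor fluorescence read for viability.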

[10] = qHTS assay to identify small molecule antagonists of the estrogen receptor beta (ER-beta) signaling pathway - cell viability counter screen (AID 1259382); note: nearly all actives have a fitted effect of over 55% in size; note: potency is the fitted concentration of half-maximal effect
Method in brief: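 Tox21 10K library tested in qHTS format on ER-beta-bla HEK293T cells stimulated with 1nM E2; 16 hr treatment at 37C. Same-well CellTiter-Glo luminescence served as the cell viability measure.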

[11] = qHTS assay to identify small molecule antagonists of the sonic hedgehog signaling (Shh) pathway (AID 1259369; calls by dose curve; note: nearly all actives have a fitted effect of over 45% in size)
Method in brief: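 Screening used 3T3Gli1-Luc cells at 2,000 per well, compounds delivered in DMSO, and conditioned medium as agonist stimulus; plates incubated 24hr at 37 C and 5% CO2 before a 30min luciferase step.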

[12] = target: Estrogen receptor beta (Homo sapiens) (UniProt Q92731); assay: qHTS assay to identify small molecule agonists of the estrogen receptor beta (ER-beta) signaling pathway (AID 1259377; active = well fitted activation curve with a large enough effect in the signal ratio in the repeat runs, not every such curve was filed as active; the % refers to the signal ratio)
Method in brief: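 A UAS-controlled beta-lactamase reporter in ER-beta-UAS-bla HEK293T cells reports receptor activation. Compounds act for 16 hr at 37C in 2% charcoal-stripped serum, and a FRET substrate is read by fluorescence after 2 hours.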

[13] = target: Estrogen receptor beta (Homo sapiens) (UniProt Q92731); assay: qHTS assay to identify small molecule antagonists of the estrogen receptor beta (ER-beta) signaling pathway (AID 1259378; active = well fitted inhibition curve with a large enough effect in the signal ratio in the repeat runs, not every such curve was filed as active; the % refers to the signal ratio)
Method in brief: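 ER-beta-UAS-bla HEK293T (GripTite) cells in 2% charcoal-stripped FBS medium were preincubated 6 hr at 37C, dosed with compound, then stimulated with 1 nM E2 (final) for 16 hr; beta-lactamase reporter read by B/G FRET fluorescence after 2 hr substrate loading.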

[14] = qHTS assay to identify small molecule agonists of the estrogen receptor beta (ER-beta) signaling pathway - cell viability counter screen (AID 1259380); note: nearly all actives have a fitted effect of over 30% in size; note: potency is the fitted concentration of half-maximal effect
Method in brief: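 Viability of ER-beta-UAS-bla HEK293T cells was determined by CellTiter-Glo luminescence following 16 hr treatment with test compounds at 37C.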

[15] = qHTS assay to identify small molecule agonists or antagonists of the thyroid stimulating hormone receptor (TSHR) signaling pathway - wild type cell line counter screen (AID 1259384; calls by dose curve)
Method in brief: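 Wild-type HEK293 cells were plated 18 h at 37 C/5% CO2, pin-dosed with compound plus Ro20-1724 medium, held 30 min at room temperature, then given cAMP-d2 and anti-cAMP-cryptate; fluorescence was read after 1 h. Fifteen concentrations, triplicate.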

[16] = target: Estrogen receptor (Homo sapiens) (UniProt P03372); assay: qHTS assay to identify small molecule agonists of the estrogen receptor alpha (ER-alpha) signaling pathway in the presence of an antagonist (AID 1259383; calls by dose curve; note: top concentration of the series differs between compounds; nearly all actives have a fitted effect of over 15% in size)
Method in brief: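 In VM7Luc4E2 cells, 4,000 per well, compounds at 15 concentrations were co-incubated 22hr at 37C with 10.0nM final ICI-182,780. Luminescence from the stably transfected 4×ERE-luciferase reporter was recorded 30min after ONE-Glo addition.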

[17] = target: Thyrotropin receptor (Homo sapiens) (UniProt P16473); assay: qHTS assay to identify small molecule antagonists of the thyroid stimulating hormone receptor (TSHR) signaling pathway (AID 1259385; calls by dose curve; note: nearly all actives have a fitted effect of over 20% in size)
Method in brief: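 TSHR-HEK293 cells were plated and held 18 h at 37C/5% CO2, then given compound plus Ro20-1724 and stimulated with TSH at 1.5 ng/mL final. After 30 min at room temperature, cAMP was detected with cAMP-d2/anti-cAMP-cryptate (1 h) by fluorescence.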

Chain of Thyrotropin receptor (Homo sapiens) (P16473 whole entry, looked up): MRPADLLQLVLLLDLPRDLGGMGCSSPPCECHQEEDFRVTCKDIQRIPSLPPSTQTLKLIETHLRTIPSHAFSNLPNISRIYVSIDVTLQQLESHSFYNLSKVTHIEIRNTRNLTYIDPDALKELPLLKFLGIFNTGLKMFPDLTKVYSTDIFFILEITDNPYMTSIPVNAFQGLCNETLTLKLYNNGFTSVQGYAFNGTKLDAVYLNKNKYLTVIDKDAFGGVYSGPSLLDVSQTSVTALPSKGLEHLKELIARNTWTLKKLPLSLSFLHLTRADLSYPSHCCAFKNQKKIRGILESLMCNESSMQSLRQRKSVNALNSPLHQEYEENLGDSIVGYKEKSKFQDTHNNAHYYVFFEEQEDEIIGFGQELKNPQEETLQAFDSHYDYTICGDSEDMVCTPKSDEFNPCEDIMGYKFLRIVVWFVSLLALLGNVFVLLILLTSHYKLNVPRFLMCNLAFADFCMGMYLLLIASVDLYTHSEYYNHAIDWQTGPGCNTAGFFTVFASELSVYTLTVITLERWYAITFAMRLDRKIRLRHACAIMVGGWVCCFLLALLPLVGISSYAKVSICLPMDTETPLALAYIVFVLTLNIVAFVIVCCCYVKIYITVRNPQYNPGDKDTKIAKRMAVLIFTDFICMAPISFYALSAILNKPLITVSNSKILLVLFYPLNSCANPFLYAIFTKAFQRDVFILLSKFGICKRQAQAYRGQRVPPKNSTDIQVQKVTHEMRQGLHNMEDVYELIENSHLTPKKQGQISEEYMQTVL
Chain of Estrogen receptor (Homo sapiens) (P03372 whole entry, looked up): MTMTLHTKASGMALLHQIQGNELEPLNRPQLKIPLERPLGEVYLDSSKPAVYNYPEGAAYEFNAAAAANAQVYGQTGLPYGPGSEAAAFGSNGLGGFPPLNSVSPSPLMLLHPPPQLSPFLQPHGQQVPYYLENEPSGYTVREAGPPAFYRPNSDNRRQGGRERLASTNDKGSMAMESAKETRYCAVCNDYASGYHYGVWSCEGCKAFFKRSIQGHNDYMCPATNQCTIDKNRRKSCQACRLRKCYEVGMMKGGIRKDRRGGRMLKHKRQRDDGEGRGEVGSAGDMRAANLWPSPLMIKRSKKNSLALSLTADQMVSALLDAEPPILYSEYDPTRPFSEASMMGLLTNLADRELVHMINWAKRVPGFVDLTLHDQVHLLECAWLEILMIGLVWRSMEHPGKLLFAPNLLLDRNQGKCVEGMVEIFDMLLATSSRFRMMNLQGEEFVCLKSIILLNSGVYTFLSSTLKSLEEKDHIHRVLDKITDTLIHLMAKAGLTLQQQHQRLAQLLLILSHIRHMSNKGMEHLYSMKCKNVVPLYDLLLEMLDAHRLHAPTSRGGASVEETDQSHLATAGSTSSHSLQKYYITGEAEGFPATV
Chain of Estrogen receptor beta (Homo sapiens) (Q92731 whole entry, looked up): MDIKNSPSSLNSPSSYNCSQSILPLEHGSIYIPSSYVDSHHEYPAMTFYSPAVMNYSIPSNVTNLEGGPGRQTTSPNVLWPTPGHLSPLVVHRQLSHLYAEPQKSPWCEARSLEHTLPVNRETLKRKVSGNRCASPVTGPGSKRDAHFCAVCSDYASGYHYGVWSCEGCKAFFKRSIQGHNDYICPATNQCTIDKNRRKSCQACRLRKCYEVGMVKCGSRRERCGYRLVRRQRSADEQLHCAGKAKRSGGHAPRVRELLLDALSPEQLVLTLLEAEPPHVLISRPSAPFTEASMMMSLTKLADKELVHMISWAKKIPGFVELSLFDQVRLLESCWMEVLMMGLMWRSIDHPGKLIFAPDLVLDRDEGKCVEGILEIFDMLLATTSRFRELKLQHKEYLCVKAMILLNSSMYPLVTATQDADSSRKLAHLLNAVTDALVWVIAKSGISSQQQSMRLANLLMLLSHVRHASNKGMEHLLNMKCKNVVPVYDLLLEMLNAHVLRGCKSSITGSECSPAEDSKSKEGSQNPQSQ

Row | Compound | Potency [1] | Potency [2] | Potency [3] | Potency [4] | Potency [5] | Potency [6] | Potency [7] | Potency [8] | Potency [9] | Potency [10] | Potency [11] | Potency [12] | Potency [13] | Potency [14] | Potency [15] | Potency [16] | Potency [17]
1 | CC(C)N=C=NC(C)C | inactive | inactive | inactive | inactive | inactive | inactive | inactive | inactive | inactive | inactive |  |  |  |  |  |  | 
2 | O=c1[nH][nH]c(=O)c2cc([N+](=O)[O-])ccc12 | inactive | inactive | inactive | inactive | inactive | inactive | inactive | inactive | inactive | inactive | inactive | inactive | inactive | inactive | inactive |  | 
3 | CC(C)CC(O)CC(C)C | inactive | inactive | inactive | inactive | inactive | inactive | inactive | inactive |  | inactive | inactive |  |  | inactive | inactive | inactive | inactive
4 | O=[N+]([O-])c1ccc2ncccc2c1 | inactive | inactive | inactive | inactive | inactive | inactive | inactive | inactive | inactive | inactive | inactive | inactive | inactive |  | inactive | inactive | inactive
5 | O=C(/C=C/c1ccc([N+](=O)[O-])cc1)c1ccccc1 | inactive | inactive | inactive | 8.65 µM (active) | inactive |  | inactive | inactive |  | inactive |  |  |  |  | inactive |  | inactive
6 | O=C(O)c1cccc(C[C@@H]2COc3ccc(OCc4nc5cc(F)ccc5s4)cc3[C@@H]2O)c1 | inactive | inactive | inactive | inactive | inactive | inactive | inactive |  |  | inactive | inactive | inactive | inactive | inactive | inactive |  | inactive
7 | CCCCCCC(O)CCOC(C)=O (configuration not stated) | inactive | inactive | inactive | inactive | inactive | inactive | inactive | inactive | inactive | inactive | inactive | inactive | inactive | inactive | inactive |  | inactive
8 | COC(OC)OC | inactive | inactive | inactive | inactive | inactive |  | inactive | inactive | inactive | inactive | inactive | inactive | inactive |  | inactive |  | inactive
9 | C=CC(=O)NC(C)C | inactive | inactive | inactive | inactive | inactive |  | inactive | inactive | inactive | inactive | inactive |  |  | inactive | inactive | inactive | 
10 | O=C1NC(=O)c2cccc3cccc1c23 | inactive | inactive | inactive | inactive | inactive | inactive | inactive | inactive | inactive | inactive | inactive | inactive | inactive |  | inactive |  | inactive
11 | O=C(O)c1cccc(Oc2ccccc2)c1 | inactive | inactive | inactive | inactive | inactive | inactive | inactive | inactive | inactive | inactive | inactive |  |  |  | inactive | inactive | inactive
12 | FC(F)(F)C(F)(F)C(F)(F)C(F)(F)CCI | inactive | inactive | inactive | inactive | inactive |  | inactive | inactive | inactive | inactive | inactive |  |  | inactive | inactive |  | inactive
13 | CC(C)C(=O)OCCOc1ccccc1 | inactive | inactive | inactive | inactive | inactive | inactive | inactive | inactive | inactive | inactive | inactive | inactive | inactive |  | inactive | inactive | inactive
14 | CCOC(=O)C(C)O (configuration not stated) | inactive | inactive | inactive | inactive | inactive |  | inactive | inactive | inactive | inactive | inactive | inactive | inactive | inactive |  | inactive | 
15 | CCCCCCCCCCCSCC(=O)O | inactive | inactive | 54.5 µM (active) | inactive | inactive | inactive | inactive | inactive | inactive | 24.3 µM (active) |  |  |  | 27.3 µM (active) | inactive | inactive | 
16 | NC(=O)c1ccccc1[N+](=O)[O-] | inactive | inactive | inactive | inactive | inactive | inactive | inactive | inactive | inactive | inactive | inactive |  | inactive | inactive | inactive | inactive | 
